Measurements as given in PubChem BioAssay AID651724 (National Center for Advancing Translational Sciences (NCATS), 2012).
About 1,700 (0.5%) of roughly 340,000 compounds were called active. Inconclusive results (about 2%) are left out. No stated cut-off is given here; in the data, active means activity change below about -65%; inconclusive means mostly about -30% to -63%; inactive means weaker than that. The entries come from a sample that favours actives as a whole.

Each molecule was assayed on CtBP / adenovirus E1A interaction (AlphaScreen) (assay: qHTS Assay for Inhibitors of the CtBP/E1A Interaction). Details: AlphaScreen GST-E1A/His-CtBP binding, 1536-well; active compounds read low.
Description: Carboxyl-terminal binding protein (CtBP) is a co-repressor for many transcription factors. […] Our studies have shown that CtBP is overexpressed in multiple human cancers, including lung, breast, and head and neck cancers. In particular, it is over-expressed in 50% of primary lung cancer and 90% of metastatic lesions. CtBP suppresses epithelial-specific genes as well as genes critical for apoptosis, providing the underlying molecular mechanism for its role in tumorigenesis. […] Based on the above data, we hypothesize that 1) CtBP suppresses the pro-apoptotic and epithelial genes, therefore overexpressed CtBP in human cancer cells increases EMT and cancer survival; 2) decreasing CtBP's function represents a targeted therapy for lung cancer and potentially multiple cancer types. As a co-repressor, CtBP binds to E1A and other transcription factors through a conserved peptide motif to carry out its action. Inhibiting this interaction using small molecules can potentially serve as effective cancer therapeutics.
To this end, we have developed a homogenous AlphaScreen assay targeting the CtBP/E1A interaction. We performed a large scale HTS of the Molecular Libraries Small Molecule Repository (MLSMR) to identify inhibitors of the CtBP/E1A interaction as potential anti-cancer therapeutics. Compounds identified can also be used as chemical probes to better understand the biological functions of CtBP.
NIH Chemical Genomics Center [NCGC]
NIH Molecular Libraries Probe Centers Network [MLPCN]
Assay Submitter (PI): Rui Zhao, University of Colorado Denver
The first step of the 5uL AlphaScreen assay is to dispense assay buffer (50 mM Tris, pH 8.0, 300 mM NaCl, 0.05% BSA, 0.02% Tween 20, 1 mM TCEP) into a Greiner 1536 white solid bottom microtiter plate (789175-F). Five microliters is added to Column 1, 4 uL is added to Column 2 and 3 uL is added to Columns 3 through 48. A 5X protein solution (125 nM GST-E1A protein + 125 nM His-tagged CtBP protein) is mixed and 1 uL is dispensed to Columns 3-48. Using a 1536 pintool, 23 nL of compound is transferred to the assay plate and the plate is incubated with a lid at 37 deg C in the dark for two hours. A solution of 5X AlphaScreen beads is mixed (50 ug/mL Glutathione linked donor beads + Nickel chelated acceptor beads) and 1 uL is dispensed to Columns 2-48. The assay plate is incubated for one hour, with a lid, at 37 deg C in the dark. The plate is read using a Perkin Elmer Envision using an AlphaScreen protocol.
On the % scale 0 is the no-effect control and ±100 the full control effect.

SMILES | activity change
O=C(NCC1=C(c2ccc3ccccc3c2)C[C@@H]2CC[C@H]1N2Cc1ccco1)c1cccs1 | -23.4% (inactive)
Cc1cccc(-n2c(O)c(/C=N/N3CCOCC3)c(=O)[nH]c2=S)c1 | 9.2% (inactive)
O=c1[nH]c(=O)n(Cc2ccccc2)c(O)c1/C=N/Nc1c(F)c(F)c(F)c(F)c1F | 4.41% (inactive)
O=C(N/N=C/c1c(O)n(Cc2ccccc2)c(=O)[nH]c1=O)c1ccccc1 | -72.7% (active)
CCOC(=O)[C@]12Cc3cc(OC)ccc3[C@H]1N(C(C)C)C(=O)c1ccccc12 | -1.62% (inactive)
COc1ccccc1-n1c(O)c(C=NC2CC2)c(=O)[nH]c1=O | 7.53% (inactive)
COC(=O)C1=C(c2ccc(OCc3ccccc3)cc2)C[C@@H]2CC[C@H]1N2C(=O)NCc1ccc(Cl)cc1 | 0.0513% (inactive)
CC/C(=N\NC(=O)c1ccccc1O)c1c(O)n(Cc2ccccc2)c(=O)[nH]c1=O | -5.73% (inactive)
COC(=O)CN(CCCl)P1(=O)OCCCN1CCCl (stereo not given) | 2.9% (inactive)
O=c1[nH]c2ccccc2n1C1CCN(C(c2ccccc2)c2nnnn2Cc2ccccc2)CC1 (stereo not given) | -12.7% (inactive)
COc1ccc(-n2nnnc2C(c2cccc3ccccc23)N2CCC(n3c(=O)[nH]c4ccccc43)CC2)cc1 (stereo not given) | -14.3% (inactive)
COC(=O)C[C@H]1CC[C@H]2NC[C@@H](O)COC[C@@H]2O1 | -7.3% (inactive)
O=c1[nH]c(=O)n(CCc2ccc(F)cc2)c(O)c1/C=N/N1CCCCC1 | -1.47% (inactive)
CCOC(=O)[C@]12Cc3ccccc3[C@H]1N(C1CCCCC1)C(=O)c1cc(OC)ccc12 | -16.5% (inactive)
CC(=CCOc1ccc2ccc(=O)oc2c1)C1=CC(=O)C(C)(C)O1 | 1.99% (inactive)
COc1cccc(C(c2nnnn2-c2ccc3c(c2)OCCO3)N2CCC3(CC2)C(=O)NCN3c2ccccc2)c1OC (stereo not given) | -13% (inactive)
O=C(N/N=C/c1c(O)n(C2CC2)c(=S)[nH]c1=O)c1ccccc1 | -92.7% (active)
CCCCC(=O)N/N=C/c1c(O)n(CCC2=CCCCC2)c(=O)[nH]c1=O | -82.9% (active)
COc1ccc(CCn2c(O)c(C=NC3CC3)c(=O)[nH]c2=O)cc1OC | -7.4% (inactive)
O=c1[nH]c(=S)n(C2CC2)c(O)c1/C=N/N1CCOCC1 | -2.5% (inactive)
O=c1[nH]c2ccccc2n1C1CCN(C(c2ccnc3ccccc23)c2nnnn2Cc2ccccc2)CC1 (stereo not given) | -7.28% (inactive)
CCC(C)n1c(O)c(/C=N/Nc2nc3c(c(=O)n(C)c(=O)n3C)n2C)c(=O)[nH]c1=S (stereo not given) | -83.2% (active)
CC(C)c1ccc(-n2c(O)c(/C=N/N3CCOCC3)c(=O)[nH]c2=S)cc1 | -2.7% (inactive)
O=C(N/N=C/c1c(O)n(C2CC2)c(=S)[nH]c1=O)c1ccccc1Cl | -92.7% (active)
O=C1NCN(c2ccccc2)C12CCN(C(c1cccs1)c1nnnn1C1CCCCC1)CC2 (stereo not given) | -7.02% (inactive)
